PubChem BioAssay AID1508609 (The Scripps Research Institute Molecular Screening Center, 2020)
The campaign covered roughly 6,700 compounds. Fewer than 10 were called active.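 The calls were made as follows: active = mean percent activation across replicates above the confirmation screen cutoff of 4.91%; inactive = the rest.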 Only a sample is shown.

molecular target: G-protein coupled receptor 151 (Homo sapiens) (UniProt Q8TDV0); test: GPR151 activators, triplicate retest, confirmation, cell-based, PathHunter beta-arrestin, luminescence (AID 1508609); conditions: GPR151 PathHunter beta-arrestin cells, 90 min, at 11.2 µM, active compounds read high, % of EA-reagent control over plate median
Sequence (Q8TDV0 whole entry, looked up): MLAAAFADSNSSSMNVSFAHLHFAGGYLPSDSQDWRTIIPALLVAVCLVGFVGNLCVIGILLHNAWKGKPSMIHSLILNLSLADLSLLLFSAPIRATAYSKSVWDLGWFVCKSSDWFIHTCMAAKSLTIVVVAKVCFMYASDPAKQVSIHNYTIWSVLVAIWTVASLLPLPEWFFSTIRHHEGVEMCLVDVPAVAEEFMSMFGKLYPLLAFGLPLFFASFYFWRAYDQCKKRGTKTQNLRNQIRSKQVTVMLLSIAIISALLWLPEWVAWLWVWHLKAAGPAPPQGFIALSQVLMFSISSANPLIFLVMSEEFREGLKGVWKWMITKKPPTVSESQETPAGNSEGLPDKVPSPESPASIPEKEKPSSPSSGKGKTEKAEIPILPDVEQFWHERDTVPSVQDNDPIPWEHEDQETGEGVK

activation, inactive:
COc1ccc(CCNc2cc(C)nc(Nc3cccc(N(C)C)c3)n2)cc1 0.06%, O=C(Nc1ccc(NC(=O)c2cccc3c(Br)cccc23)cc1)c1ccco1 1.13%, COC(=O)[C@@H]1CC(O)CN1C(=O)C12CC3CC(CC(C3)C1)C2 (some centres undefined) 0.35%, CC1=C(C(=O)Nc2cccc(F)c2)C(c2ccccn2)C2=C(CCCC2=O)N1 (centres undefined) 0.25%, NC(=S)N/N=C/c1ccc([N+](=O)[O-])cc1 -0.11%, CC(C)C(=O)NC(=S)Nc1ccccc1F 0.14%, COc1ccc(C2(NC(=O)CCn3cnc4sc(C)c(C)c4c3=O)CCCCC2)cc1 0.69%, CCC1=C(C)c2cc3nc(C(=O)OCc4ccccc4)c(C)c-3c(C)n2C1C (centres undefined) -0.16%, CCN(CC)C(=O)C1CCCN(c2cc(N)nc(N)n2)C1 (centres undefined) -0.11%, CCC1C(=O)NCCN1Cc1ccc2c(c1)CN(Cc1c[nH]c3ccccc13)CCO2 (centres undefined) 1.68%, CN1C(=O)c2ccc(N3C(=O)c4cccc([N+](=O)[O-])c4C3=O)cc2C1=O -0.57%, Cc1ccc[n+](-c2ncnc(N)c2[N+](=O)[O-])c1 -0.67%, COc1cccc(-c2ocnc2C(=O)Nc2ccc3nc(-c4cccnc4)oc3c2)c1 0.94%, O=C(c1cc([N+](=O)[O-])ccc1NC1CCCCC1)N1CCOCC1 -1.3%, C=CCN1C(=O)CC(C(=O)OC)C12CCN(C1CCN(C(=O)OCC)CC1)CC2 (centres undefined) -0.6%, Cc1cccc(-n2nc3c(c2NC(=O)CCC2CCCCC2)CS(=O)(=O)C3)c1C 0.42%, COc1ccc(C2C(C#N)=C(N)Oc3c2c(C)nn3-c2ccccc2)cc1 (centres undefined) 0.69%, CC(=O)c1ccc(NC(=O)c2ccc(CN(c3ccc(C)c(C)c3)S(C)(=O)=O)cc2)cc1 -0.1%, CC1CCCC(NCc2c(C(=O)O)n(Cc3ccc(Cl)cc3)c3ccccc23)C1C (centres undefined) 0.3%, Cc1cccc(C)c1-n1c(=S)sc2c(=O)n(-c3cccc(Cl)c3)c(SCC#N)nc21 2.02%, CCCCc1ccc(N=Cc2nc(-c3cccc4ccccc34)oc2O)cc1 -1.01%, Cc1ccc(N2C(=O)CC(N3CCN(Cc4ccc(Cl)cc4)CC3)C2=O)cc1Cl (centres undefined) 0.04%, Oc1ccc(Cn2cc[nH]c2=S)cc1 -0.7%, CC(C)NC(=O)/C=C/c1ccccc1Cl -0.37%, COc1ccc(C(=O)CSc2nc3sc4c(c3c(=O)n2-c2ccc(Cl)cn2)CCCC4)c(F)c1 -0.67%, NC(=O)C1CCN(C(=O)c2ccc(-c3ccccc3)cc2)CC1 -1.12%, COCCNC(=S)N1CCN(c2ccccc2OC)CC1 0.65%, Cc1ccc(-c2nnc(N3CCOCC3)c3ccccc23)cc1S(=O)(=O)N1CCN(C)CC1 -0.46%, CC(C)n1c(=O)[nH]c2c(C(N)=O)nc(-c3ccc(-c4ccccc4)cc3)nc21 -0.04%, COc1ccc(OC)c(/C=N/n2nnnc2N)c1 -0.17%, O=C(NCc1ccsc1)c1ccc(-n2cccc2)cc1 0.53%, C=CCc1ccccc1OCCN1CCNCC1 -0.14%, Cc1ccc(S(=O)(=O)NCC(c2cccnc2)N2CCN(c3ccc(F)cc3)CC2)cc1 (centres undefined) -0.45%, CC(=O)NC(CC(=O)O)c1ccc(F)cc1 (centres undefined) 0.27%, CC(=O)c1c(C)[nH]c(C(=O)N2CCN(c3ccc(Cl)cc3)CC2)c1C -0.42%, CC(=O)Oc1cccc(N2C(=O)C3C4c5ccccc5C(C)(c5ccccc54)C3C2=O)c1 (centres undefined) -0.54%, O=C(CC1C(=O)NCCN1Cc1ccc2ccccc2c1)NCCCn1cccn1 (centres undefined) 0.42%, CC(=O)Oc1cc2c(C(=O)NCCN3CCOCC3)c(C)oc2c2ccccc12 -0.37%, CCOc1ccc(NC(=O)COc2cccc(C)c2C)cc1 0.66%, Cc1cc2c(cc1S(=O)(=O)CCC(=O)Nc1ccccc1Cl)OCC(=O)N2 0.39%, O=C(CC12CC3CC(CC(C3)C1)C2)Nc1ccc2oc(=O)ccc2c1 -0.22%, CCOc1cc(C2C3=C(CCCC3=O)NC3=C2C(=O)CCC3)cc(Br)c1OCC 0.37%, COc1ccc([N+](=O)[O-])cc1NC(=O)C1CC(Cl)=CCC1C(=O)O (centres undefined) 0.92%, Brc1cnc(NC2CCCCC2)nc1 1.03%, COc1cc(-c2coc3cc(O[C@@H]4O[C@H](CO)[C@@H](O)[C@H](O)[C@H]4O)c(OC)c(O)c3c2=O)cc(O)c1OC -0.2%, COc1ccc(OC)c(S(=O)(=O)Oc2ccc(Cl)c3cccnc23)c1 0.21%, O=C(NCCO)c1cnc(NC2CCN(Cc3ccccc3)CC2)s1 0.92%, COc1ccc(C=O)cc1OCc1ccc(F)cc1 -0.07%, C=C(C)CSc1nc2sc3c(c2c(=O)n1-c1ccc(OC)cc1)CC(C)(C)OC3 0.13%, COC(=O)C1=CN(Cc2ccc(Cl)cc2)C=C(C(=O)OC)C1c1cc(OC)c(O)c(OC)c1 0.02%, Nc1nc(NC(=O)/C=C/c2ccc(F)cc2)nn1-c1ccccc1 0.79%, COCCNc1nc2nonc2nc1N(C)Cc1ccncc1C 1.1%, CC(C)N1CCc2c(sc(NC(=O)Cc3ccccc3)c2C#N)C1 0.16%, CC(C)c1ccc(CN[C@H]2C[C@H]3C(=O)N[C@@H](COCc4ccccc4)C(=O)N3C2)cc1 0.67%, CC(C)n1c(Nc2ccc3ncccc3c2)nc2c(NC3CC3)ncnc21 -0.12%, Cc1ccc(/C=C2/C(=O)NC(=O)N(c3ccccc3)C2=O)cc1[N+](=O)[O-] 0%, CN(C)c1cccc(Nc2cc(C(=O)Nc3ccc(N4CCOCC4)cc3)ccn2)c1 -1.31%, O=C(Nc1ccc(N2CCCC2=O)cc1)c1cncc(Br)c1 0.8%, COc1cc(Nc2ccnc(Nc3ccc(N4CCOCC4)cc3)n2)cc(OC)c1OC 3.41%, COc1ccc(COC(=O)NNC(=O)c2cccc(Cl)c2)cc1 -0.17%, CCOC(=O)C(C(=O)c1ccccc1)C1(O)C(=O)c2ccccc2C1=O (centres undefined) -0.37%, CCC(CC)C(=O)N1CCN(Cc2nc3sc(C)c(C)c3c(=O)[nH]2)CC1 0.36%, CCC(=O)Nc1cc(C(=O)O)ccc1C 0.34%, CCOC(=O)c1[nH]c2ccc(OC)cc2c1NC(=O)CN(C)C 0.64%, COc1ccc(C2=NN(C(=O)c3cc(OC)c(OC)c(OC)c3)C(c3ccc(Cl)cc3)C2)cc1OC (centres undefined) 0.2%, Cc1ccc(N2C(=O)CC(NCCN3CCOCC3)C2=O)cc1 (centres undefined) 0.27%, c1cncc(Nc2nc(NC3CC3)c3ncn(C4CCCCC4)c3n2)c1 -0.06%, CCCCOC(=O)C1=C(C)NC2=C(C(=O)CCC2)C1c1cccc([N+](=O)[O-])c1 (centres undefined) -0.99%, CC(=O)Nc1ccc(NC(=O)c2ccc3nc(Br)sc3c2)cc1 -0.12%, O=C(COc1ccc([N+](=O)[O-])cc1)Nc1ccc2oc(-c3cccc(F)c3)nc2c1 0.23%, COCC(=O)Nc1c(I)c(C(=O)NCC(O)CO)c(I)c(C(=O)N(C)CC(O)CO)c1I (centres undefined) -0.27%, CCN(CC)C(=O)C1CCCN(c2ncc(C)c(NCc3cccc(C(F)(F)F)c3)n2)C1 (centres undefined) 1.13%, COc1ccc2nc(/C(C#N)=C\c3cc4c(cc3OC)OCO4)[nH]c2c1 0.91%, Cc1cc(Nc2ccc(F)cc2)n2cnnc2n1 1.15%, CN(Cc1ccccc1)C(=O)c1nc2ccc(-c3cn[nH]c3)cc2s1 0.57%, O=C(/C=C/c1ccccc1)c1ccccc1O -0.11%, COC(=O)Cn1ncc2c3ccccc3n(Cc3cccc(Cl)c3)c2c1=O 0.15%, COc1ccc(CCNC(=S)NCc2cc(C)n(C)n2)cc1OC -0.26%, O=C1/C(=C\c2ccccc2)C(N2CCOCC2)=NN1c1ccc([N+](=O)[O-])cc1 0.23%, CC12CCC(C(=O)NC3CCCCC3)(OC1=O)C2(C)C (centres undefined) 0.51%, CN(Cc1nc(-c2ccc3c(c2)OCO3)no1)C1CCCc2ccccc21 (centres undefined) 0.68%, COc1ccc(-c2noc(-c3ccccc3Cl)n2)cc1 -0.15%, Cc1ccc2c(c1)N(CC(=O)N1CCC(C)CC1)C(=O)c1cccnc1O2 0.11%, CC(/C=N\NC(=O)CSc1nc(C)cc(C)n1)=C\c1ccccc1 -1.7%
